Experimental data reported in ChEMBL document CHEMBL3433997, “St. Jude Leishmania screening dataset” (2016).

These compounds were tested against Glucose transporter (Leishmania mexicana) (UniProt O61059) (assay: ST_JUDE_LEISH: Cytotoxicity at 2uM final concentration against transgenic Leishmania Mexicana promastigotes LmGT2 that are glucose transport deficient and complemented with the L. Mexicana glucose transporter 2. Activity is measured by DNA content using SYBR green in vitro).
Type: functional

| Structure (SMILES) | inhibition [%] |
| --- | --- |
| Cc1ccccc1C1CCN(C2CCC(NC(=O)/C=C/c3c(F)ccc(F)c3F)CC2)CC1 (stereo not given) | 2.13 |
| COc1ccc2ncc(Cl)c(CCN3CCC(NCc4ccc5c(n4)NC(=O)CS5)CC3)c2c1 | 2.97 |
| CCOc1ccccc1CCNCC1CCN(CC2CCCCC2)CC1 | 2.88 |
| CC1(C)Cc2c([nH]c3ccccc23)C(CCCCCCCCC2=NC(C)(C)Cc3c2[nH]c2ccccc32)=N1 | 0.21 |
| Cc1[nH]c(C)c(-c2ccc(Oc3ccccc3)cc2)c(=O)c1Br | -0.53 |
| O=C(/C=C/c1ccc(Cl)c(Cl)c1)NCCCCCN1CCCC(C(=O)Nc2ccc(Cl)c(Cl)c2)C1 (stereo not given) | -0.96 |
| CCCCOc1ccc(-n2c(Nc3ccccc3)nc3cc(S(N)(=O)=O)ccc32)cc1 | 7.09 |
| CC[C@H]1CN(CCCC(=O)c2ccccc2)CC[C@H]1CCCc1ccnc2ccc(OC(=O)c3ccccc3)cc12 | 2.72 |
| c1ccc(CN2CCc3cc4nccc(N5CCNCC5)c4cc32)cc1 | 0.88 |
| COc1ccc2c(c1)Nc1ccc(Cl)cc1C2N (stereo not given) | 0.48 |
| O=C(/C=C/c1ccc(Cl)c(Cl)c1)N1CCN(C(=O)Nc2ccc(F)c(Cl)c2)CC1 | 11.1 |
| COc1cc(NC2CCCC(NCc3cn(S(=O)(=O)c4ccccc4)c4ccccc34)C2)nc2ccccc12 (stereo not given) | 2.67 |
| O=C1C2C(c3ccc(Cl)c(Cl)c3)N3CC(OCc4ccccc4)CC3(C(=O)O)C2C(=O)N1c1ccc(Br)cc1 (stereo not given) | 3.46 |
| CNC(=O)c1ccccc1Nc1nc(Nc2ccc(N3CCOCC3)cc2)ncc1Cl | 74.6 |
| Nc1nc2c(ncn2COC2COP(=O)(O)OC2)c(=O)[nH]1 (stereo not given) | 12.3 |
| COc1ccc(-c2cccc(CNCc3ccc(F)cc3)c2)cc1S(=O)(=O)NCCN1CCCC1 | 6.87 |
| CCN1CCN(Cc2ccc3nc(-c4cc(C)n(Cc5cc(Cl)ccc5OCc5ccccc5)n4)[nH]c3c2)CC1 | -0.3 |
| Cc1ccc(OC2CCN(CCCCC3(C)C(=O)Nc4ccccc43)CC2)cc1 (stereo not given) | 9.07 |
| CN1CCC(Oc2cc(NC(=O)Nc3ccc(-c4ccncc4)c(Cl)c3)ccc2Cl)CC1 | 9.26 |
| Cc1cc(N(C)C2CCN(C)C2)nc(Nc2ccccc2Cl)n1 (stereo not given) | 2.94 |

| Structure (SMILES) | inhibition [%] |
| --- | --- |
| CN(C)c1ccc2c(c1)Sc1cc(N(C)C)ccc1N2C(=O)c1cccc(C(=O)O)c1 | 7.43 |
| O=C(Nc1ccc(Br)c(Cl)c1)c1cc([N+](=O)[O-])cc2cn[nH]c12 | 1.08 |
| Cc1[nH]c(C)c(-c2ccc(OCCCc3ccccn3)cc2)c(=O)c1Br | 8.48 |
| COc1ccc2[nH]ccc(=NN=Cc3ccccc3)c2c1 | 5.06 |
| CC(ON1C(N)=NC(N)=NC1(C)C)c1ccccc1 (stereo not given) | 6.95 |
| CNc1c2c(nc3ccc(NC(=O)CCCCCCc4ccccc4)cc13)CCCC2 | 4.32 |
| Nc1ccc(Oc2ccc(Cc3cnc(N)nc3N)cc2)cc1 | 3.87 |
| O=C(Nc1cccc(CN2CCCN(Cc3cccc(Cl)c3)CC2)c1)c1ccc(Cl)c(Cl)c1 | 4.28 |
| COc1ccc2c(c1CCNCCCCNCCc1c(OC)ccc3c1CCCC3)CCCC2 | 52.9 |
| Cc1cc(O)c(-c2cccc(Oc3ccc(Cl)cc3)c2)c(C)n1 | -3.29 |
| Cc1ccc2[nH]c3c(NCCCN(C)C)ncnc3c2c1 | -0.28 |
| COc1c(C2CCN(CCCCNC(=O)c3cc(-c4ccc(Cl)cc4)sc3C)CC2)ccc2c1CCCC2 | -2.53 |
| CCN1CCC(N(Cc2ccc(-c3ccc(C(F)(F)F)s3)cc2)C(=O)Cn2c(CCc3cccc(F)c3F)nc(=O)c3ccccc32)CC1 | 5.76 |
| CN(C)c1ccc(-c2nnc(Sc3ccc(C#N)c([N+](=O)[O-])c3)n2Cc2ccco2)cc1 | 0.63 |
| Cc1cc(C(=O)NCc2ccc(-c3c(C)noc3C)cc2)n(-c2ccc(Cl)cc2)n1 | 2.6 |
| Cc1ccoc1C(=O)Nc1cccc(-c2cccc(-c3nc4cc(C(F)(F)F)ccc4[nH]3)c2)c1 | -0.44 |
| O=C(Cc1ccc[n+]([O-])c1)Nc1cccc(-c2cccc(-c3nc4cc(F)ccc4[nH]3)c2)c1 | 4.13 |
| O=C(/C=C/c1cccc(Br)c1)NCCCCCN1CCC(c2c[nH]c3ccccc23)CC1 | 5.42 |
| COc1cccc2c(N/N=C/c3ccccc3[N+](=O)[O-])cc(C)nc12 | 0.39 |
| Cc1c2c(nn1-c1ccccc1)C(c1ccccc1)N(c1ccccc1)C2=O (stereo not given) | 0.75 |
